Paper PMC7862700, “An all-to-all approach to the identification of sequence-specific readers for epigenetic DNA modifications on cytosine”

Columns and labels:
Assay in all cases: DAPPL (digital affinity profiling via proximity ligation, sequencing); 10 mM Tris-HCl pH 7.5, 50 mM NaCl, 1 mM DTT, 4% glycerol, room temperature, 30 min; GST-TFs on glutathione beads, 16-mer random dsDNA library, 0.1% formaldehyde crosslink after washing; high values mean tight binding
FEV = target: T1, FEV (Homo sapiens, UniProt Q99581 1-238); settings: protein: recombinant; tags: N-terminal GST; dsDNA, one strand shown
T1 sequence: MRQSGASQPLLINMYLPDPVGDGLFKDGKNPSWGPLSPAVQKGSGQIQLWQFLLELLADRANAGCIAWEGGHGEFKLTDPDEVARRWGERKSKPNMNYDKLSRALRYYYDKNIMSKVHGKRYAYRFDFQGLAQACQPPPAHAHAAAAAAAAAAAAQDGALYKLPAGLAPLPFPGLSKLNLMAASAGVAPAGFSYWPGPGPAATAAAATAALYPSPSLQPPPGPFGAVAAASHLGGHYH
How it was run: (§1)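 After expression in yeast as GST fusions, human transcription factors were bound to glutathione beads, DNA-barcoded and mixed with a tag-only sample. The pools were incubated with 200 nmole of a 16-mer random double-stranded DNA library in Tris/NaCl/DTT/glycerol buffer (30 min, room temperature), washed and crosslinked with 0.1% formaldehyde. Proximity ligation with BsaI/T4 ligase ran for 1 h at 37 °C, before PCR amplification and sequencing on an Illumina NextSeq500. Binding signal is a hexamer's read frequency for a factor divided by its frequency for the tag-only sample.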

ETV5 = ETV5 (Homo sapiens, UniProt P41161 1-510); settings: protein: recombinant; tags: N-terminal GST; dsDNA, one strand shown
How it was run: as §1

HSF1 = HSF1 (Homo sapiens, UniProt Q00613 1-529); settings: protein: recombinant; tags: N-terminal GST; chain copies: 3; dsDNA, one strand shown
How it was run: as §1

SPIC = target: T2, SPIC (Homo sapiens, UniProt Q8N5J4 1-248); settings: protein: recombinant; tags: N-terminal GST; dsDNA, one strand shown
T2 sequence: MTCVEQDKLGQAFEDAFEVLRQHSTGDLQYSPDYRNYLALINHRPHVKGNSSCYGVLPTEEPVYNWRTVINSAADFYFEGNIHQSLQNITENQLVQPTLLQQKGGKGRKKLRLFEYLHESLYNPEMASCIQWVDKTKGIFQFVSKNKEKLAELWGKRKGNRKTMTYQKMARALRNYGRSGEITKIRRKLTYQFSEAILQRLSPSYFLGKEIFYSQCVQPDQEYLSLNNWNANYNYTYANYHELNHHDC
How it was run: as §1

ELF4 = ELF4 (Homo sapiens, UniProt Q99607 1-663); settings: protein: recombinant; tags: N-terminal GST; dsDNA, one strand shown
How it was run: as §1

ELK4 = target: T3, ELK4 (Homo sapiens, UniProt P28324-2 1-405); settings: protein: recombinant; tags: N-terminal GST; dsDNA, one strand shown
T3 sequence: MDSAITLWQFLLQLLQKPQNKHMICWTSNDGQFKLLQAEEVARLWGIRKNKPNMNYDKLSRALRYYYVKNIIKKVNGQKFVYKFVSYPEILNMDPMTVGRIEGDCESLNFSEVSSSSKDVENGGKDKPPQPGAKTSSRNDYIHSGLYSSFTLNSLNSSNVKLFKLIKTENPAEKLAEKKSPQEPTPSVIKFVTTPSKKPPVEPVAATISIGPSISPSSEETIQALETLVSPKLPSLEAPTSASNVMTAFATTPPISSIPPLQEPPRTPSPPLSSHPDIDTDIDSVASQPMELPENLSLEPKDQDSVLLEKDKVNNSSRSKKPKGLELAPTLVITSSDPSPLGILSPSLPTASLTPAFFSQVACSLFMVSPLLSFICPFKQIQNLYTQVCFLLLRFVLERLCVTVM
How it was run: as §1

ETV2 = target: T4, ETV2 (Homo sapiens, UniProt O00321 1-342); settings: protein: recombinant; tags: N-terminal GST; dsDNA, one strand shown
T4 sequence: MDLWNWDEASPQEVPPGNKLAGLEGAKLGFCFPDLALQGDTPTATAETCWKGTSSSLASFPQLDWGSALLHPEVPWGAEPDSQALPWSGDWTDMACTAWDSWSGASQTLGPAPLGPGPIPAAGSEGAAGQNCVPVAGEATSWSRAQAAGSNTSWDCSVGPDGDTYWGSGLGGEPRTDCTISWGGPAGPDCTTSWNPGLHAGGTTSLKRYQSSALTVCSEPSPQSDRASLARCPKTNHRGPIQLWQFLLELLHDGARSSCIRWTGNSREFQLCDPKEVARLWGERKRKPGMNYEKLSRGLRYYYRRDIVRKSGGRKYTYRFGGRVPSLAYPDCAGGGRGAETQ
How it was run: as §1

ELF3 = target: T5, ELF3 (Homo sapiens, UniProt P78545 1-371); settings: protein: recombinant; tags: N-terminal GST; dsDNA, one strand shown
T5 sequence: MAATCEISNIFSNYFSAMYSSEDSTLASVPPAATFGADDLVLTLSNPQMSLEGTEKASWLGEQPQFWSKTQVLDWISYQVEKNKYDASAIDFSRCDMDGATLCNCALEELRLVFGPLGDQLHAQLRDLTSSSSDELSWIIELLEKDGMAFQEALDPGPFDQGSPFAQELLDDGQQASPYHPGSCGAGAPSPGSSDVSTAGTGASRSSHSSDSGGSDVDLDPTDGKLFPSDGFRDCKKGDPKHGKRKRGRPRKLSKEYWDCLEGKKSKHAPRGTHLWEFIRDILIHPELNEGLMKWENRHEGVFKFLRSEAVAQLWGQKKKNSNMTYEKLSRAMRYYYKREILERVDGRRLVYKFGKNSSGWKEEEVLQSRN
How it was run: as §1

CRX = CRX (Homo sapiens, UniProt O43186 1-299); settings: protein: recombinant; tags: N-terminal GST; dsDNA, one strand shown
How it was run: as §1

ETV1 = ETV1 (Homo sapiens, UniProt P50549 1-477); settings: protein: recombinant; tags: N-terminal GST; dsDNA, one strand shown
How it was run: as §1

Chain of ETV1 (P50549 whole entry): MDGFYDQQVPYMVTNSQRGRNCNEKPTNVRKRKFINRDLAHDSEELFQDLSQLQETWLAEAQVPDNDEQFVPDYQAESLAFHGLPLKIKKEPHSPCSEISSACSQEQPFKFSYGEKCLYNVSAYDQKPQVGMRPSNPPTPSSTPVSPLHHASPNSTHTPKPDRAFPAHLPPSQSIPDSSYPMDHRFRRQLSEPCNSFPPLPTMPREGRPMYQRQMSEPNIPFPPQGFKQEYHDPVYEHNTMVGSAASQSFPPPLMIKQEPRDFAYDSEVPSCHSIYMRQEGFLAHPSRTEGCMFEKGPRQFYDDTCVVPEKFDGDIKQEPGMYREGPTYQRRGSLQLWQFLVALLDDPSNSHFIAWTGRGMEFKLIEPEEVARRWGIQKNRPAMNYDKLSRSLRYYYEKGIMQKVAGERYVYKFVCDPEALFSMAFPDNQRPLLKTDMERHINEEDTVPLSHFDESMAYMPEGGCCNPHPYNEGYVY
Chain of HSF1 (Q00613 whole entry): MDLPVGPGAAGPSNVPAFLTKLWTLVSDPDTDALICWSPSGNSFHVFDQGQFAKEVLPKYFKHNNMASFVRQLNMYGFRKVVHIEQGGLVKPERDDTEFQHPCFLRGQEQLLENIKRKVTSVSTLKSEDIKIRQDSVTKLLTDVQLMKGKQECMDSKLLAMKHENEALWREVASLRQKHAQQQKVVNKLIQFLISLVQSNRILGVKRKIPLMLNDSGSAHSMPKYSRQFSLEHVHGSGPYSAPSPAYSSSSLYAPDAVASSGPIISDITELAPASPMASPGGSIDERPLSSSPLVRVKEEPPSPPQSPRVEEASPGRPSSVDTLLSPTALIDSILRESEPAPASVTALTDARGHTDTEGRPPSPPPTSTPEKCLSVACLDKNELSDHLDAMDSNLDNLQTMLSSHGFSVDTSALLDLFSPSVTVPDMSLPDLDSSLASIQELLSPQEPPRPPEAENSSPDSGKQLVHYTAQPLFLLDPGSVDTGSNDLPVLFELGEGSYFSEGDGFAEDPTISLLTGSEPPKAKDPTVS
Chain of ETV5 (P41161 whole entry): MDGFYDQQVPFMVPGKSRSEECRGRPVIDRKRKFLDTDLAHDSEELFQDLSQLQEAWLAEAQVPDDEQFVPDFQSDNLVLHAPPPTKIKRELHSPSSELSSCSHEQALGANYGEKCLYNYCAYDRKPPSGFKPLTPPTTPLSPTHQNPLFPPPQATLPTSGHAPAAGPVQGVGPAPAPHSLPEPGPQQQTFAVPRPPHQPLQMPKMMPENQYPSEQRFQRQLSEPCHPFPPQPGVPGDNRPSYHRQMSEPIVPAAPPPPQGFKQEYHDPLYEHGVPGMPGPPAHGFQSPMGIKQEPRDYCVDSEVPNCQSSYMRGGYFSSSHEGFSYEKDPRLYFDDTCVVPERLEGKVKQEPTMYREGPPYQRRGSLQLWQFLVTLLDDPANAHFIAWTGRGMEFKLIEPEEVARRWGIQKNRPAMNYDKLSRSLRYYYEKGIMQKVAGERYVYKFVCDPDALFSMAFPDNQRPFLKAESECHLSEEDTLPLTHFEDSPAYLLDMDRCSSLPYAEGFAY
Chain of CRX (O43186 whole entry): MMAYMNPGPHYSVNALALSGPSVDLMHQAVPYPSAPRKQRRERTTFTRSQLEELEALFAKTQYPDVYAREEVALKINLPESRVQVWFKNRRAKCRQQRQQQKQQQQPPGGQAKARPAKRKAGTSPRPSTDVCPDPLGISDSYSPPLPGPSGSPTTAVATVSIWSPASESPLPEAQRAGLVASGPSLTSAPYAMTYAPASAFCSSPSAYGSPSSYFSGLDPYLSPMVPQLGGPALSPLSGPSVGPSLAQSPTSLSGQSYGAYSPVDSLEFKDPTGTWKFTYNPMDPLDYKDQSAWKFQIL
Chain of ELF4 (Q99607 whole entry): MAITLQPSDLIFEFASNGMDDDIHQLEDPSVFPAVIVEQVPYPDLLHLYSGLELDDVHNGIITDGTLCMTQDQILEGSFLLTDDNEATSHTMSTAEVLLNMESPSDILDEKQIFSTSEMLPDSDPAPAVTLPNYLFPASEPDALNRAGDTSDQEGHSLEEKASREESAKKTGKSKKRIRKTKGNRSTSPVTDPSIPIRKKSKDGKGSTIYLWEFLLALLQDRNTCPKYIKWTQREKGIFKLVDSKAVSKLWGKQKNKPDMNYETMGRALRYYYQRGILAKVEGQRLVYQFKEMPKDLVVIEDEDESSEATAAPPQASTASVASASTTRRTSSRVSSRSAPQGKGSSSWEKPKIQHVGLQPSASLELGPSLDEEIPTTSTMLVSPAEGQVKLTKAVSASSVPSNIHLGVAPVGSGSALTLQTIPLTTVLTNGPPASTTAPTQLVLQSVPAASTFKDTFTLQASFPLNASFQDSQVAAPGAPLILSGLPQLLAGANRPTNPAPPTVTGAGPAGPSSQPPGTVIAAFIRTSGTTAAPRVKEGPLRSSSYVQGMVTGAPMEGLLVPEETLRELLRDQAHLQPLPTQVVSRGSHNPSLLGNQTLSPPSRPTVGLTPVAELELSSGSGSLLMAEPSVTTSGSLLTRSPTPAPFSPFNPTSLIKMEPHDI

TAGATG
binding signal (FEV): 1.22 fold enrichment (6-mer frequency, TF over GST control) | binding signal (ETV5): 1.22 fold enrichment (6-mer frequency, TF over GST control) | binding signal (HSF1): 1.66 fold enrichment (6-mer frequency, TF over GST control) | binding signal (SPIC): 1.57 fold enrichment (6-mer frequency, TF over GST control) | binding signal (ELF4): 1.18 fold enrichment (6-mer frequency, TF over GST control) | binding signal (ELK4): 1.3 fold enrichment (6-mer frequency, TF over GST control) | binding signal (ETV2): 1.37 fold enrichment (6-mer frequency, TF over GST control) | binding signal (ELF3): 1.32 fold enrichment (6-mer frequency, TF over GST control) | binding signal (CRX): 1.52 fold enrichment (6-mer frequency, TF over GST control) | binding signal (ETV1): 1.15 fold enrichment (6-mer frequency, TF over GST control)
